Neddylation inh: blocks human cullin neddylation; AID 651699; inhibition, % at 25 µM; TR-FRET cullin neddylation, biochemical; P61081+Q13564; 0.58% of 360,000 active; in the data active = inhibition above about 36%
HGIII-sPLA2 inh: Blocks human group III sPLA2 activity. 0.56% of 370,000 active. inhibition, % at 12.2 µM. QFRET BODIPY PC-A2 liposome hydrolysis, fluorescence. Q9NZ20;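 active = inhibition above mean plus 3 SD of compounds lying within the high and low control bounds, cut at about 19% in these data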;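 note: 0% = median of test compound wells and 100% = no enzyme DMSO wells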
Target sequence (Q9NZ20 whole entry, looked up): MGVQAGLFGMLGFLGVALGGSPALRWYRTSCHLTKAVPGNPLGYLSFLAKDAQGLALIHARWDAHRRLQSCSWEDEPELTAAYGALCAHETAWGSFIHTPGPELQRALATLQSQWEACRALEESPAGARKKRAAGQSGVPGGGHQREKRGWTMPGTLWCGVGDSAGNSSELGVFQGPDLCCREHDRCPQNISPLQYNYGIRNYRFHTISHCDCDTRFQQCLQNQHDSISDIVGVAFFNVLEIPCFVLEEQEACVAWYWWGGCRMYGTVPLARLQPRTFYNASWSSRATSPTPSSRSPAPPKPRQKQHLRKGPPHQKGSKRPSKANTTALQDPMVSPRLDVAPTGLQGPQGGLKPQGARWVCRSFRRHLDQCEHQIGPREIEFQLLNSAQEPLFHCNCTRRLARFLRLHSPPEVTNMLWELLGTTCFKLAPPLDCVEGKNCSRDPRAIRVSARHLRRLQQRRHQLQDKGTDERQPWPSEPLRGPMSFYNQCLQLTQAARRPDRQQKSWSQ
NadD block: blocks S. aureus nicotinate mononucleotide adenylyltransferase. inhibition, % at 20 µM. purified NadD enzyme, colorimetric absorbance read-out. 0.78% of 360,000 active. AID 602399; in the data active = inhibition above about 26%
ARNT-TACC3 inh: disruptors of human ARNT/TACC3 interaction; AlphaScreen His-ARNT PAS-B/GST-TACC3 binding, luminescence; TACC3 fragment carries E629A point mutation; 0.66% of 390,000 active; AID 623870; inhibition, % at 9.99 µM; Q9Y6A5;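 active = mean inhibition of replicates at least 50% and at least half of replicates each reaching 50%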;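 note: 0% = complete ARNT plus TACC3 wells and 100% = ARNT alone without TACC3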
DAGLB inh: blocks human DAGLB lipase activity; Q8NCG7; HEK293T DAGLB membrane lysate, EnzChek fluorogenic substrate; inhibition, % at 5.17 µM; 0.059% of 340,000 active; AID 504411; in the data active = inhibition above about 34%;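 note: 0% = enzyme with vehicle and 100% = wells lacking enzyme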
* = called active by the depositor; x = not tested or not shown. Hits are enriched below; roughly 2% of the tested compounds scored in any of these assays.

SMILES	Neddylation inh	HGIII-sPLA2 inh	NadD block	ARNT-TACC3 inh	DAGLB inh
COc1ccc(C2C3=C(CC(C)(C)CC3=O)Nc3c2c(=O)[nH]c(=O)n3Cc2ccccc2)cc1OC (configuration not stated)	44*	-44	0	2	2
COCCOC(=O)C1=C(C)NC(C)=C(C(=O)OCCOC)C1/C=C/c1ccccc1OC	43*	2	-7	-5	2
O=C1NC(=S)NC1=Cc1ccco1	-11	-5	2	60*	0
CCc1ccc2c(c1)NC(=O)C2(C)Cc1ccccc1 (configuration not stated)	0	2	-2	x	x
C[C@H](CO)N1C[C@H](C)[C@H](CN(C)C)Oc2cc(C#Cc3ccncc3)ccc2S1(=O)=O	x	x	x	3	x
CCOC(=O)c1oc2cc(C)cc(C)c2c1C	11	0	-4	-5	-4
C[C@@H]1CN([C@H](C)CO)C(=O)c2cc(-c3ccncc3)cnc2O[C@@H]1CN(C)C(=O)c1ccncc1	x	x	x	-1	x
O=C(NCC1CCCCC1)[C@@H]1[C@@H](CO)[C@@H]2Cn3c(ccc(-c4ccccc4F)c3=O)[C@H]1N2	x	x	x	-4	x
O=C(O)c1cc(O)c2c(c1)[C@@H]([C@H]1c3cc(C(=O)O)cc(O)c3C(=O)c3c(O[C@@H]4O[C@H](CO)[C@@H](O)[C@H](O)[C@H]4O)cccc31)c1cccc(OC3O[C@H](CO)[C@@H](O)[C@H](O)[C@H]3O)c1C2=O (some centres not stated)	-7	17	30	5	5
COc1cccc(S(=O)(=O)N[C@@H]2C=C[C@@H](CC(=O)NCc3ccc(F)cc3)O[C@@H]2CO)c1	x	x	x	-1	x
O=C(CN1CCOCC1)NNC(=S)Nc1ccc(Cl)cc1	-3	4	-1	39*	0
CCc1ccccc1N=Nc1c(N)[nH]n(-c2ccccc2)c1=O	x	12	x	x	x
S=C(NCCCn1ccnc1)Nc1cccc(Cl)c1	4	-5	-2	42*	0
Cc1ccccc1/C=N/n1c(-c2ccccn2)n[nH]c1=S	-4	4	4	71*	-2
Cc1nn(-c2ccccc2)c2[nH]c(=O)cc(C(F)F)c12	23	-2	-6	2	0
Cc1nc2ncccn2c1-c1csc(Nc2ccc(N(C)C)cc2)n1	-9	12	-2	18	1
CC1CCN(c2ccc(/C=C(\C#N)c3nn(-c4ccccc4)c(N)c3C#N)cc2[N+](=O)[O-])CC1	-1	0	18	2	7
O=C1N=c2ccccc2=C1c1sc(Nc2ccc(O)cc2)nc1O	-41	-11	33*	-24	0
CC1(C)Oc2ccc3ccc(=O)oc3c2/C(=C/NNC(N)=S)C1=O	11	2	1	75*	2
Cc1nnc(Nc2ccccn2)c2ccccc12	7	3	-5	33*	-1
C[C@H](CO)N1C[C@H](C)[C@@H](CN(C)C(=O)Nc2ccc3c(c2)OCO3)Oc2ccc(NC(=O)c3ccncc3)cc2CC1=O	x	x	x	1	x
C[C@@H]1CN([C@@H](C)CO)C(=O)Cc2cc(NC(=O)Cn3cnnn3)ccc2O[C@H]1CN(C)C	x	x	x	-4	x
COC(=O)c1cn(NC(=O)c2cnccn2)c(=O)c2ccccc12	5	4	1	63*	2
CC(/C=C1\SC(=S)N(CCC(=O)Nc2cccc(C(=O)O)c2)C1=O)=C\c1ccccc1	-10	-15	19	4	9
O=C(O)/C=C/c1cn(-c2ccccc2)nc1-c1cccc([N+](=O)[O-])c1	-34	-16	-5	-4	-1
SMILES	Neddylation inh	HGIII-sPLA2 inh	NadD block	ARNT-TACC3 inh	DAGLB inh
CC1=CC(C)(C)NC(=S)N1C(C)c1ccccc1 (configuration not stated)	6	12	2	4	1
Cc1ccc(SCC(=O)Nc2nnc(-c3ccco3)o2)cc1	0	-5	7	48*	3
Cc1[nH]c2ccccc2c1CCNC(=O)c1ccc2c(c1[N+](=O)[O-])C(=O)c1ccccc1C2=O	-24	-4	40*	3	18
CCOC(=O)c1c(C)[nH]c(C(=O)OC/C(O)=C(\C#N)c2nc3ccccc3[nH]2)c1C	-12	x	22	0	3
COc1ccccc1NC(=O)CSc1nnnn1-c1ccccc1OC	2	1	-3	-3	-3
CC(=O)C1CCC2C3CC=C4CC(SC(=N)N)CCC4(C)C3CCC12C (configuration not stated)	-1	37*	7	8	6
C[C@@H]1CN([C@@H](C)CO)C(=O)Cc2cc(NS(=O)(=O)c3ccc(F)cc3)ccc2O[C@H]1CN(C)S(=O)(=O)c1cccs1	x	x	x	7	x
COc1ccc2[nH]c(C(=O)N/N=C/c3ccc(O)cc3O)cc2c1	48*	-16	0	16	4
O=C(O)CNC(=O)CC1S/C(=N/N=C2/NC(=O)CS2)NC1=O (configuration not stated)	-13	3	1	58*	0
CN(c1ccccc1)S(=O)(=O)c1ccc(NC(=S)NC(=O)c2ccccc2)cc1	-3	10	-6	-2	-7
CCN1C(=O)c2cccc3c(S(=O)(=O)N(C(C)=O)c4ccc(OC(C)=O)cc4)ccc1c23	63*	3	-4	-9	0
COc1ccc(-c2cc(C(=O)N3CCCCC3)c3ccccc3n2)cc1OC	54*	-2	-2	18	-1
CCNC(=O)C[C@@H]1CC[C@@H]2[C@H](COc3ccc(NC(=O)Nc4ccc(C)cc4)cc3C(=O)N2C)O1	x	x	x	-10	x
Cc1ccc(-c2csc(Nc3ccc(C(=O)O)cc3)[n+]2Cc2ccccc2)cc1	6	2	44*	30	-1
CCCN(C)C[C@@H]1OCCCC[C@H](C)Oc2ccc(N(C)C)cc2C(=O)N([C@H](C)CO)C[C@@H]1C	x	x	x	0	x
O=C1c2cccc3c([N+](=O)[O-])ccc(c23)C(=O)N1c1ccc(Cl)cn1	50*	-1	2	3	-8
CCOC(=O)C1CCN(c2nc(C)cc(C)c2C#N)CC1	x	-7	0	-6	-7
COc1cc2c(C#N)c(N3CCOCC3)nc(N)c2c(N)n1	-31	-8	8	69*	-2
CCc1nc2ccc(C(=O)NCCCN3CCN(c4ccc(F)cc4)CC3)cc2nc1CC	-12	-6	-5	13	0
Cc1nc(NC(=O)CSc2nnc(-c3ccc4c(c3)OCO4)o2)c(Cl)cc1Cl	13	-18	-4	0	0
C[C@H](CO)N1C[C@H](C)[C@@H](CN(C)Cc2ccc(Cl)c(Cl)c2)Oc2ccc(NC(=O)Nc3ccc4c(c3)OCO4)cc2C1=O	x	x	x	-11	x
O=C(NCc1ccccn1)c1ccc(Cl)c(S(=O)(=O)N2CCCCCC2)c1	8	0	-2	46*	0
CCOc1ccc2c(c1)C(C)=CC(C)(C)N2C(=O)Nc1ccccc1	31	x	14	48*	-2
OC[C@H]1[C@H](c2ccc(-c3cccnc3)cc2)[C@H]2CN(CC3CCOCC3)CCCCN21	x	x	x	3	x
